Drawing on ChEMBL document CHEMBL1961873, “Compounds: GSK PKIS; Assays: Nanosyn kinase panel” (2012), this text covers inhibition for four compounds.

Assay [1] deals with T1, Serine/threonine-protein kinase Nek9 (Homo sapiens) (UniProt Q8TD19).
T1 sequence (whole entry): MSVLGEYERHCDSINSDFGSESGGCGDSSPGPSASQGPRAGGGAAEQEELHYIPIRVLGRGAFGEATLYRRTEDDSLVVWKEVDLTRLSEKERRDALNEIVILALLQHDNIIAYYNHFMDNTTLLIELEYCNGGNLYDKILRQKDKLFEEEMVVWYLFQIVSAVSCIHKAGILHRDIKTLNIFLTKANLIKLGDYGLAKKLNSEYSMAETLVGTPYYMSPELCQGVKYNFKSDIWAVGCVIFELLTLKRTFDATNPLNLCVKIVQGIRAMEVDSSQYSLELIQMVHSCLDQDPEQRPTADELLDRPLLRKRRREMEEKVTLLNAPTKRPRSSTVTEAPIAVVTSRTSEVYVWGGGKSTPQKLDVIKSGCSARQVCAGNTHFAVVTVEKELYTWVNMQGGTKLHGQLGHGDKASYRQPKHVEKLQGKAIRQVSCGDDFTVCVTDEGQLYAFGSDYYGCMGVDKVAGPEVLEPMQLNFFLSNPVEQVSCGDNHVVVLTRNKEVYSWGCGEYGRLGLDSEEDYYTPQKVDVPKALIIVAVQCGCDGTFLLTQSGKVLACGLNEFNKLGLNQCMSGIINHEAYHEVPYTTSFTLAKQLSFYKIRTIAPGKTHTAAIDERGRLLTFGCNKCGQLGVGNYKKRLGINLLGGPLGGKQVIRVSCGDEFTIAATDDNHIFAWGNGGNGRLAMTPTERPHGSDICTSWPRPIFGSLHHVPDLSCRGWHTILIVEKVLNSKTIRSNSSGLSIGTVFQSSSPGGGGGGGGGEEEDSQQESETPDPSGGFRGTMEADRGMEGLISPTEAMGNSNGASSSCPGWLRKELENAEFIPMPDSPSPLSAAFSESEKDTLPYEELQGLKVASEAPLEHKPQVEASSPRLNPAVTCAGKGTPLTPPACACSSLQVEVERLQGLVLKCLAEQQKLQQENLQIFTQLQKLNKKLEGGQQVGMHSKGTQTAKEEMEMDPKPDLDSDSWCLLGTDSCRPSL
As to conditions: at 1 µM.

Assay [2] concerns the target Serine/threonine-protein kinase PLK1 (Homo sapiens) (UniProt P53350). As to conditions: at 0.1 µM.
The target is the same in assay [3]. As to conditions: at 1 µM.
The target of assay [4] is T2, Dual specificity protein kinase TTK (Homo sapiens) (UniProt P33981).
T2 sequence (whole entry): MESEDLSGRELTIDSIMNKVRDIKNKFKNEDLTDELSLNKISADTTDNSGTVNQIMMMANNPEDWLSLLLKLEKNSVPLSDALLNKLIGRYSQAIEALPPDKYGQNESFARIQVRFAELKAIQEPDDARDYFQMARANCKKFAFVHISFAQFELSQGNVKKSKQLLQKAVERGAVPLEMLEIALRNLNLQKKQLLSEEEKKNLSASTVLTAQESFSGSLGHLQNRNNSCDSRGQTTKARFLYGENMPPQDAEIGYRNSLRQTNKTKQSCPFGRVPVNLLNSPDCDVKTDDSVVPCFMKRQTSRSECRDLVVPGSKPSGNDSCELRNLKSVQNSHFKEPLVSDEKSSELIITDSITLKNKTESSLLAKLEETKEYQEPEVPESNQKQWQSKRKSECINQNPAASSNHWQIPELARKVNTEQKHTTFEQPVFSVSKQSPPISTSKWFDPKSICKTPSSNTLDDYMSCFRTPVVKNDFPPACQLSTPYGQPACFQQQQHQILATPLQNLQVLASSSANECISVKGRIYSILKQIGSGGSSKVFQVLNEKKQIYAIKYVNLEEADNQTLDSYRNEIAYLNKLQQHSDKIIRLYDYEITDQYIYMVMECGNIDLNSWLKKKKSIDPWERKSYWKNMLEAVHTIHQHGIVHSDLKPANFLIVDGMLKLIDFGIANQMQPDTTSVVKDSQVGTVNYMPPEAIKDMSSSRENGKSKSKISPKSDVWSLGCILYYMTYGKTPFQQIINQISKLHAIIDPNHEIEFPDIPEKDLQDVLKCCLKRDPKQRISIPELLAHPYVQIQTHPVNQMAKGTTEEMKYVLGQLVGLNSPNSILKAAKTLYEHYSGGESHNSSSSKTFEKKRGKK
Particulars: at 0.1 µM.

Assay [5] relates to T3, Receptor-type tyrosine-protein kinase FLT3 (Homo sapiens), P36888 [D835Y].
T3 sequence (whole entry): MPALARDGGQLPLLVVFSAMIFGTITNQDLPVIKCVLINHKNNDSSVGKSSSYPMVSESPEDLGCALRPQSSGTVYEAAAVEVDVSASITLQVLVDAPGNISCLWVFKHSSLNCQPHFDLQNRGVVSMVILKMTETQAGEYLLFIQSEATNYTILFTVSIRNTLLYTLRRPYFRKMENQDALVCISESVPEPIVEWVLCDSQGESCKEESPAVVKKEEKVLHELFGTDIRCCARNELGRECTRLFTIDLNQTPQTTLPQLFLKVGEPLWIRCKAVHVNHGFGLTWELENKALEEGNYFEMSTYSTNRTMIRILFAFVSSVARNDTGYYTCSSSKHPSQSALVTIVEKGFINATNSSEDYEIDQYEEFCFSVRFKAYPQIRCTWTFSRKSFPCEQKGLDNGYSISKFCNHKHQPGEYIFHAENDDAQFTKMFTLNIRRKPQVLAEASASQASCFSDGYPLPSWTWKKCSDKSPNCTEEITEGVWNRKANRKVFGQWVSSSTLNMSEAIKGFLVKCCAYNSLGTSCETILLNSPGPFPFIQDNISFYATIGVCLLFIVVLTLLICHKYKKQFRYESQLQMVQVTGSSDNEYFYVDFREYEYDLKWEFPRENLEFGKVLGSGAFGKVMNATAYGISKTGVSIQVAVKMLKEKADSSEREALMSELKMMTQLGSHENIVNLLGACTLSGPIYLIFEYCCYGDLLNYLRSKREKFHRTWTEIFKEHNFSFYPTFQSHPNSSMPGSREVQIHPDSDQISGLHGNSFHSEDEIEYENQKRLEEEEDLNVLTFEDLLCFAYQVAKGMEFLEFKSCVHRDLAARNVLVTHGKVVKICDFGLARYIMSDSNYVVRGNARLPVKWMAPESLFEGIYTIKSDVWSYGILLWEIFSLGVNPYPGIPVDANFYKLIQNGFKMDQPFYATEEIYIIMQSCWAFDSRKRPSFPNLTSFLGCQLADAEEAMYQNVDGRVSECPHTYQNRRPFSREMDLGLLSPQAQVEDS
Particulars: at 1 µM.

Assay [6] addresses Vascular endothelial growth factor receptor 3 (Homo sapiens) (UniProt P35916). Particulars: at 0.1 µM.
The target is the same in assay [7]. Particulars: at 1 µM.
Assay [8] addresses Macrophage colony-stimulating factor 1 receptor (Homo sapiens) (UniProt P07333). Particulars: at 0.1 µM.
The target is the same in assay [9]. Particulars: at 1 µM.
The target in assay [10] is Tyrosine-protein kinase Fyn (Homo sapiens) (UniProt P06241). As to conditions: at 0.1 µM.
The target is the same in assay [11]. As to conditions: at 1 µM.
Assay [12] concerns the target Tyrosine-protein kinase HCK (Homo sapiens) (UniProt P08631). Particulars: at 0.1 µM.
The target is the same in assay [13]. As to conditions: at 1 µM.
The target of assay [14] is Insulin-like growth factor 1 receptor (Homo sapiens) (UniProt P08069). As to conditions: at 0.1 µM.
Assay [15] has the same target. Particulars: at 1 µM.
For assay [16], the target named is Insulin receptor (Homo sapiens) (UniProt P06213). As to conditions: at 0.1 µM.
The target is the same in assay [17]. Particulars: at 1 µM.
In assay [18] the target is Insulin receptor-related protein (Homo sapiens) (UniProt P14616). Particulars: at 0.1 µM.
For assay [19] the target is unchanged. As to conditions: at 1 µM.
The target of assay [20] is T4, Tyrosine-protein kinase ITK/TSK (Homo sapiens) (UniProt Q08881).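 Further: mean percent inhibition of ITK from the GSK PKIS screen.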
T4 sequence (whole entry): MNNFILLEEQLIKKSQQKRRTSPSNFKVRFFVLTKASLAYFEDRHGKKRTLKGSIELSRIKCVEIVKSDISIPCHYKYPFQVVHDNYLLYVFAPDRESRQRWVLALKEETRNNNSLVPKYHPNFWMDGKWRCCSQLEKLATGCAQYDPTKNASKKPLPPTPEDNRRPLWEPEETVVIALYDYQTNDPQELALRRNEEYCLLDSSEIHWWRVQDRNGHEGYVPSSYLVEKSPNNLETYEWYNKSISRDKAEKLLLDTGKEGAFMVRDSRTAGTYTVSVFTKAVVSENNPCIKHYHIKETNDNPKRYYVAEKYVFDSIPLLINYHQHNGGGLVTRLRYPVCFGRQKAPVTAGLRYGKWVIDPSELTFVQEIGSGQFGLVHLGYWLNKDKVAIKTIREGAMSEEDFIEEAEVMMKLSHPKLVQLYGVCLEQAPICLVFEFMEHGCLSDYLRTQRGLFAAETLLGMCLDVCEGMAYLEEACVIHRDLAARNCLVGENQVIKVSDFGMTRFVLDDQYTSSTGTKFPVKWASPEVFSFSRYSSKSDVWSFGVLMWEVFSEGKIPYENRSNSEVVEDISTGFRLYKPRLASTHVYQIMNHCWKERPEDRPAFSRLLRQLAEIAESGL
As to conditions: at 0.1 µM.

Each structure is given as a SMILES string.

Sequence of Serine/threonine-protein kinase PLK1 (Homo sapiens) (P53350 whole entry): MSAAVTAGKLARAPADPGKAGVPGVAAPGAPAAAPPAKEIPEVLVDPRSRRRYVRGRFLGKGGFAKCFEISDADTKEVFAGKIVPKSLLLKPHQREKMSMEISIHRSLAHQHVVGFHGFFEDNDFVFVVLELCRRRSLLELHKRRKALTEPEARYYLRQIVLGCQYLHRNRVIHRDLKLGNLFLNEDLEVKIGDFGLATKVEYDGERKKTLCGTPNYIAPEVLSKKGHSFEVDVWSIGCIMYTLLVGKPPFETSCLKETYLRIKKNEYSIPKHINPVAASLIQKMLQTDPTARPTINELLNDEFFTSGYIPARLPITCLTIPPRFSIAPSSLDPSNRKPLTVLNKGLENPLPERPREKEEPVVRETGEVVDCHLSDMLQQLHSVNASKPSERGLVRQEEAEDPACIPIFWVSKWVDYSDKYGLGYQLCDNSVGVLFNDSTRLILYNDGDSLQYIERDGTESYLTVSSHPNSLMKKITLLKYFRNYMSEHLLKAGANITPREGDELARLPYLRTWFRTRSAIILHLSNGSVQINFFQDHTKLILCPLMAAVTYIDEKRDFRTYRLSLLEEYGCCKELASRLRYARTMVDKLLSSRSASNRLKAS
Sequence of Tyrosine-protein kinase Fyn (Homo sapiens) (P06241 2-537 limits assumed): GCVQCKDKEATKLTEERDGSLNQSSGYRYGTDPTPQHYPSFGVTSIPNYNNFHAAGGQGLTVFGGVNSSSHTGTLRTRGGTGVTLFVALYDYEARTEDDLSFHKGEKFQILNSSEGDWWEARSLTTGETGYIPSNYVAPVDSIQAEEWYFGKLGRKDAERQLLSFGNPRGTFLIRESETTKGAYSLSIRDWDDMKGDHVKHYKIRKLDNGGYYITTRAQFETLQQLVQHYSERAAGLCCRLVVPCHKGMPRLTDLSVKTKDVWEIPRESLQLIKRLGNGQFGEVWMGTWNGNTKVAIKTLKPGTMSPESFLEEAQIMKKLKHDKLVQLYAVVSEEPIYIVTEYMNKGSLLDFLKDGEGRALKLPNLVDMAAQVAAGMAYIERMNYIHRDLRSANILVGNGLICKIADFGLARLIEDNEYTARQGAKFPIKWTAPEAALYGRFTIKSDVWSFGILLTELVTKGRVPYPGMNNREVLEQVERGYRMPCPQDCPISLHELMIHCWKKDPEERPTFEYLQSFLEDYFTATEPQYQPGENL
Sequence of Insulin-like growth factor 1 receptor (Homo sapiens) (P08069 31-736 limits assumed): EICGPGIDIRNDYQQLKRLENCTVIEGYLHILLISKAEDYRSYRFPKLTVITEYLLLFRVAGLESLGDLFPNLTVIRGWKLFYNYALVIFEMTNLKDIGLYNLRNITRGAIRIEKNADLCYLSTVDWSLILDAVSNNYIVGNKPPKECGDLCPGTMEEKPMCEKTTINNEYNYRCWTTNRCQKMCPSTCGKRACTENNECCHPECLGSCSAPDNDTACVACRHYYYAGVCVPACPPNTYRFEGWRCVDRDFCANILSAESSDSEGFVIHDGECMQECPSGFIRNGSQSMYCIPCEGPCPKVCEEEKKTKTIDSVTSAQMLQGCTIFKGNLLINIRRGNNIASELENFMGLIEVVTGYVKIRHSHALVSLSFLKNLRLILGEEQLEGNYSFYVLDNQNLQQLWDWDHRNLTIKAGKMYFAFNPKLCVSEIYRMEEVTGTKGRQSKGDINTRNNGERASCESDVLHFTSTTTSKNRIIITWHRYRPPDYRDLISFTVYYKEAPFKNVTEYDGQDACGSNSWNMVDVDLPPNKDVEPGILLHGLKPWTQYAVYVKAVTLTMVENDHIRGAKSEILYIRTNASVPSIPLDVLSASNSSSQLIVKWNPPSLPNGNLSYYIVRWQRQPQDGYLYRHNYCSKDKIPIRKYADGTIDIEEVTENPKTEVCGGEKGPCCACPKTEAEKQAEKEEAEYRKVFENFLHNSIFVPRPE
Sequence of Insulin-like growth factor 1 receptor (Homo sapiens) (P08069 741-1367 limits assumed): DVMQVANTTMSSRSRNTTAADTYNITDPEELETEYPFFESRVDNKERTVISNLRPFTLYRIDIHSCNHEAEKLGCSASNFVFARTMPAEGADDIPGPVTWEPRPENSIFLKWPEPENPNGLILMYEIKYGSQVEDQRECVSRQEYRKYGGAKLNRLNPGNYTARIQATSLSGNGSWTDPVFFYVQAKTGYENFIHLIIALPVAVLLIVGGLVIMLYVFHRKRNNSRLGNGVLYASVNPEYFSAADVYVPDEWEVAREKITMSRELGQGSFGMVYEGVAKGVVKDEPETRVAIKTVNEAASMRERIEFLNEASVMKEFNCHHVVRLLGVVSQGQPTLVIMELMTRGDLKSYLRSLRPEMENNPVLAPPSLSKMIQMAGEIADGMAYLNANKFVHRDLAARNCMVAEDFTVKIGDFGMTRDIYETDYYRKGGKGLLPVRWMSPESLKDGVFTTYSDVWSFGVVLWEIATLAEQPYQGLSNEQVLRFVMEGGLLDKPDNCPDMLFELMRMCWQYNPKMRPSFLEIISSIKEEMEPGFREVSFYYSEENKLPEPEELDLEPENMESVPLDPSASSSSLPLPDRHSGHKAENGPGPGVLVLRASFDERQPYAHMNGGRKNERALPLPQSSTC
Sequence of Tyrosine-protein kinase HCK (Homo sapiens) (P08631 2-526 limits assumed): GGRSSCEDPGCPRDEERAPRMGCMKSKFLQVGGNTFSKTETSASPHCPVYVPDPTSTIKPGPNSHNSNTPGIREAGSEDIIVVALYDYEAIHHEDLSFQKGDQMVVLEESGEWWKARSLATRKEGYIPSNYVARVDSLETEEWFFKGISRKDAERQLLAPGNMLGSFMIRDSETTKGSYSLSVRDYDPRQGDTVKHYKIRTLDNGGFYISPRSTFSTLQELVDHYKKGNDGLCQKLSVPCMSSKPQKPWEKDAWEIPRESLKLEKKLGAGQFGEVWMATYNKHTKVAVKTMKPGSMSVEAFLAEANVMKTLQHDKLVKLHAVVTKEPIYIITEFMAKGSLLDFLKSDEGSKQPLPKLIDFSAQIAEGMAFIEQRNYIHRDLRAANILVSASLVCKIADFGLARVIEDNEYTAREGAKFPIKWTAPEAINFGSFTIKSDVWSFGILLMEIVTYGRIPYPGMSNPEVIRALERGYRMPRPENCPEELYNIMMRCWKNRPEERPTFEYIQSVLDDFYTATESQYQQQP
Sequence of Insulin receptor (Homo sapiens) (P06213 28-758 limits assumed): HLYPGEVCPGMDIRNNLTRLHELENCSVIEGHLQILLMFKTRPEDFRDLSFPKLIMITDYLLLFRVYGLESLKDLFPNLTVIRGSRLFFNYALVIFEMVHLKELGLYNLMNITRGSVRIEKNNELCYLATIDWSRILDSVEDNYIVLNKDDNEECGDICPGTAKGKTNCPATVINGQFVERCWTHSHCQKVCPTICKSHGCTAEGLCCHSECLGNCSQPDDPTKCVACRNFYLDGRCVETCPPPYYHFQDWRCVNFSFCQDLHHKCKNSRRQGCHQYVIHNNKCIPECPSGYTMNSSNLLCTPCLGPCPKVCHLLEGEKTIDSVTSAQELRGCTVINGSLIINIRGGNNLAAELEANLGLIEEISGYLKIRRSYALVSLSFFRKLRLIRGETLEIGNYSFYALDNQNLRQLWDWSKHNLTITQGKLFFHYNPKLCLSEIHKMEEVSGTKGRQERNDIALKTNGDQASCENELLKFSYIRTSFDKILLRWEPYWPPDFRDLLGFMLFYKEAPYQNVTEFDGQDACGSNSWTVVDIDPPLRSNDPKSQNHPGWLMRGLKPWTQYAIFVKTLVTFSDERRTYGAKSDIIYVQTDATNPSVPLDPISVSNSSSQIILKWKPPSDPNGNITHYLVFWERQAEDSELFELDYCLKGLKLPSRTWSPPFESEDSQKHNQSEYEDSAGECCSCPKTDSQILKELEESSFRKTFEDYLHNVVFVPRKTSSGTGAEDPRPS
Sequence of Insulin receptor (Homo sapiens) (P06213 763-1382 limits assumed): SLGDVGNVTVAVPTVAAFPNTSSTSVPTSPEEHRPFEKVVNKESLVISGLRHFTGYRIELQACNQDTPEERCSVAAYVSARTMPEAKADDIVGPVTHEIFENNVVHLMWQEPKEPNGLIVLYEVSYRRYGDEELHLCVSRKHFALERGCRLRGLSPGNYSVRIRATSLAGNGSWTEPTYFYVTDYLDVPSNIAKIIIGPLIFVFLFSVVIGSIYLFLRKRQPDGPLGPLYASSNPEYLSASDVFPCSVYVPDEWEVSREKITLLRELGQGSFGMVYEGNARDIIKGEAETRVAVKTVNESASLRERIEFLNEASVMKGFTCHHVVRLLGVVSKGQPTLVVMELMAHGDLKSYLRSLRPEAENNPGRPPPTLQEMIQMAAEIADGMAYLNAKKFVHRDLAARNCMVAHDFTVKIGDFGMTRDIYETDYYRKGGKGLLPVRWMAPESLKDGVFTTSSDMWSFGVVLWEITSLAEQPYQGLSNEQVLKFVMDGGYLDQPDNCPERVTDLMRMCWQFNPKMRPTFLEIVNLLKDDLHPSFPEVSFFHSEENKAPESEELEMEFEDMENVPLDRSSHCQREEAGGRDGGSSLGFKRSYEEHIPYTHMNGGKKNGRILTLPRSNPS

For the compound `NC(=O)c1cc(-c2ccncc2)cc(-c2ccccc2)c1N`, the inhibition – broadly, the change of the read-out against control, counted positive when it falls – in assay [1] came to 3.74%; in assay [2], 4.45%; in [3], 5.13%; in [4] it was 8.7%; in assay [5], 2.51%; in [6] it was 2.14%. For the same compound, the inhibition in [7] was 6.17%; in [8] it was 22.8%; in [9], 64.8%; in [10], 6.39%; in assay [11], 37.6%; in [12] it was 12.1%. In addition, the inhibition in assay [13] came out at 43.7%; in assay [14], 5.73%; in assay [15], 5.9%; in assay [16], 6.28%; in assay [17], 6.25%; in assay [18], 2.11%. In addition, the inhibition stood at 1.56% in assay [19] and 1.61% in assay [20].
With `NC(=O)c1cc(-c2ccc(F)cc2)cc(-c2ccncc2)c1N`, the inhibition in [1] is 19.1%; in [2], 5.25%; in [3], 2.93%; in [4] it was 11.9%; in assay [5], -3.97%; in assay [6], -0.28%. Further, the inhibition in [7] amounted to 0.18%; in assay [8], 2.97%; in assay [9], 15.4%; in [10] it was 0.07%; in assay [11] it was 5.17%; in assay [12] it was 6.59%. Also, the inhibition in assay [13] was 7.14%; in assay [14] it was 2.14%; in assay [15], -0.61%; in [16], 5.25%; in [17] it was 5.27%; in [18], 1.58%. The inhibition in assay [19] came out at 1.32%; in [20], 0.92%.
With `NCc1ccc(-n2c(-c3nonc3N)nc3cnccc32)cc1`, the inhibition came to 6.1% in assay [1]; 3.75% in assay [2]; 3.27% in assay [3]; 19.4% in [4]; 6.04% in [5]; 6.13% in [6]. Besides, the inhibition in assay [7] is 7.01%; in [8], 12.5%; in assay [9], 49.6%; in [10], 1.24%; in [11], 0.2%; in assay [12] it was 6.26%. Besides, the inhibition in assay [13] stood at 10.4%; in assay [14], 5.71%; in assay [15], 8.21%; in assay [16] it was 8.46%; in [17], 8.17%; in [18], 3.81%. Moreover, the inhibition was found to be 2.5% in [19] and 1.67% in assay [20].
Regarding `Fc1ccc(-c2ncn(C3CCNCC3)c2-c2ccnc(Oc3ccc(Oc4ccccc4)cc3)n2)cc1`, the inhibition in assay [1] is 4.8%; in [2], 4.45%; in assay [3], 6.8%; in assay [4] it was 6.67%; in assay [5], -1.89%; in assay [6] it was 3.28%. The inhibition in [7] was 1.1%; in assay [8] it was 2.27%; in [9], 3.02%; in assay [10], 2.65%; in [11], 5.66%; in [12], 5.33%. The inhibition amounted to 8.1% in [13]; 5.31% in assay [14]; 1.58% in assay [15]; 7.04% in assay [16]; 3.44% in assay [17]; 1.91% in [18]. Further, the inhibition stood at 3.32% in [19] and 3.37% in assay [20].
